# Compound activity from PubChem.
# p53null 32C tox = qHTS Screen for Compounds that Selectively Target Cancer Cells with p53 Mutations: Cytotoxicity of p53 Null Cells at the Permissive Temperature. actives 0.62% (n = 55,000). AID 903, 2007. Potency, µM (highest dose often 46.1 µM), for inactives: top-dose activity change, negative = cytotoxicity, usual class: cytotoxic. H1299-neo p53 null cells, ATP luminescence, 24 h, 32C;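 also: 0% = DMSO only and -100% = full killing by 100 µM tamoxifen; nearly all actives have a fitted effect of over 55% in size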
#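 Luminescent ATP readout gave cell viability of p53-null H1299-neo cells after a 24 h compound exposure at the permissive 32C. Titrations ran up to 46 uM, and AC50s were fitted with the standard Hill equation.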
# HTT prom inh = Primary qHTS for Identification of Small Molecule Inhibitors of Huntingtin Promoter Activity; Potency, µM (titrated, usually from 57.5 µM), for inactives: top-dose activity change, negative = inhibition, most hits filed as inhibitors; AID 1508623, 2021; HEK293 HTT promoter firefly luciferase reporter, 24 h; actives 0.93% (n = 48,000); also: nearly all actives have a fitted effect of over 50% in size
#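 HEK293 luciferase promoter-reporter cells (2,500/well) plated 24 h, then compounds added at up to 57.5 uM final for 24 h at 37 °C. Firefly luminescence by Dual-Glo, normalized to vehicle (0%) and zero RLU (-100%).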
# HTT-AS act = Primary qHTS for Identification of Small Molecule Activators of Huntingtin-Antisense Promoter Activity; actives 0.24% (n = 48,000); Potency, µM (highest dose often 57.5 µM), for inactives: top-dose activity change, positive = activation, usual class: activators; HEK293 HTT-AS promoter firefly luciferase reporter, 24 h; response scale: percent change from vehicle, -100% = no light; also: nearly all actives have a fitted effect of over 55% in size
#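 Quantitative HTS used concentration series of up to 57.5 uM final on HEK293 luciferase reporter cells, 24 h at 37 degrees C. Readout was Dual-Glo firefly luminescence.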
# p53null 39C kill = qHTS Screen for Compounds that Selectively Target Cancer Cells with p53 Mutations: Cytotoxicity of p53 Null Cells at the Nonpermissive Temperature; H1299 p53-null (neo) cells, 39C, ATPlite viability, 24 h; Potency, µM (titrated, usually from 46.1 µM), without a hit: top-dose activity, negative = cell killing, most hits filed as cytotoxic; actives 0.97% (n = 55,000); AID 904, 2007;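 also: 0% = DMSO only and -100% = full killing by 100 µM tamoxifen; nearly all actives have a fitted effect of over 50% in size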
#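 H1299 lung cancer cells, p53-null (H1299-neo) or expressing p53 A138V (H1299-p53A138V), were plated overnight at 37C, then exposed to compounds at up to 46 uM for 24 hr at 39C. Viability was read by ATP-based luminescence.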
# * marks the source's active call; other numbers are inactive results; u = inconclusive; x = no result given. Compounds with a hit are over-represented: about 1.9% of the library has one in this group of screens. Calls follow the shape of the dose curve; as a rule, active = well fitted curve in the direction sought with a large enough effect; inconclusive = small, poorly fitted or top-dose-only effect, or another doubt; inactive = no such curve, though single readings can be large; an effect the other way counts as inactive or inconclusive. Potency is read from the fitted curve at half-maximal effect.
SMILES,p53null 32C tox,HTT prom inh,HTT-AS act,p53null 39C kill
O=C(CC(c1ccccc1)c1cc(Br)ccc1O)NCC1(c2ccccc2)CCCC1 (stereo unspecified),u,x,x,16µM*
COCc1nc2ccccc2n1Cc1cccc(C)c1,-7%,15%,1%,-15%
O=C(C1CCC(CNS(=O)(=O)c2ccc(Br)s2)CC1)N1CCN(c2ccccc2)CC1 (stereo unspecified),-6%,0%,-29%,-14%
Cc1nc(C(=O)NCC(=O)O)c(O)c2ccc(Oc3ccccc3)cc12,x,5%,3%,x
CCc1cccc(NC(=O)c2oc3ccc4c(c3c2C)C(=O)CC(C)(C)O4)c1,5µM*,u,u,5µM*
CC1CCN(c2ccc(-c3cccc(NS(=O)(=O)c4ccc(F)cc4F)c3)nn2)CC1,10µM*,x,x,10µM*
Oc1ccc(Nc2nc(-c3ccc(Cl)cc3)nc3ccccc23)cc1,u,-29%,-20%,16µM*
C=CC(=O)Nc1cc(NC(=O)c2ccc(C)c(NC(=O)c3ccno3)c2)cc(C(F)(F)F)c1,x,u,-28%,x
CO[C@@H]1[C@@H](O[C@@H]2O[C@H](C)[C@@H](O[C@H]3C[C@@](C)(O)[C@@H](O)[C@H](C)O3)[C@H](N(C)C)[C@H]2O)[C@@H](CC=O)C[C@@H](C)[C@@H](O[C@@H]2CC[C@H](N(C)C)[C@@H](C)O2)/C=C/C=C/C[C@@H](C)OC(=O)C[C@H]1OC(C)=O,x,-2%,-7%,x
CCCN(CCC)CC(O)Cn1cc(/C=C/C(=O)c2ccc(OCC)cc2)c2ccccc21 (stereo unspecified),u,u,-40%,20µM*
CO[C@H]1/C=C\O[C@@]2(C)Oc3c(C)c(O)c4c(O)c(c5c(nc6cc(C)ccn65)c4c3C2=O)NC(=O)C(C)=CC=C[C@H](C)[C@H](O)[C@@H](C)[C@@H](O)[C@@H](C)[C@H](OC(C)=O)[C@H]1C,x,-5%,-11%,x
C=CC1=C(C(=O)O)N2C(=O)[C@@H](NC(=O)C(=NO)c3csc(N)n3)[C@H]2SC1,x,-2%,-6%,x
Cc1nnc(N2CCCC(C(=O)NCc3ccccc3)C2)c2nn(-c3ccccc3)c(C)c12 (stereo unspecified),0%,-10%,-9%,2%
CCc1ccc(-n2nc(CO)c(C(=O)NC)n2)cc1,u,52%,u,20µM*
Cc1ccc(-c2nc3cccnc3s2)cc1NC(=O)C(C)C,-4%,3%,-1%,8%
CCNC(=O)c1ccc2c(c1)nc1n2CCCCC1,u,69%,u,u
CCN1C(C(=O)c2ccccc2)=C(OC(=O)c2ccccc2OC)c2ccccc2S1(=O)=O,u,u,-37%,13µM*
Cc1ccc(-n2nc3c(N4CCCC(C(=O)NCCc5ccccc5)C4)nnc(C)c3c2C)cc1 (stereo unspecified),9%,-5%,-12%,-4%
CC(C)CN(CC(C)C)CC(O)Cn1cc(/C=C/C(=O)c2ccccc2)c2ccccc21 (stereo unspecified),-3%,-8%,-27%,-1%
COc1cc(OC)c(NS(=O)(=O)c2ccc3c(c2)NC(=O)CCS3)cc1Cl,3%,28µM*,-49%,-16%
Cc1n[nH]c(C)c1Cc1sc2c(c1C(=O)N1C[C@H](O)CO1)c(=O)n(C)c(=O)n2CC(C)C,x,-1%,-15%,x
O=S1(=O)N=C(Nc2nc3c(s2)CCCC3)c2ccccc21,11µM*,x,x,5.6µM*
COc1cc2nc(NC(=O)c3ccc(S(=O)(=O)N4CCc5ccccc54)cc3)sc2cc1OC,14%,13µM*,-41%,7%
COc1cc(OC)cc(C(=O)Nc2ccc3c(c2)OCCO3)c1,7.9µM*,51%,u,6.3µM*
COC(=O)C1CCN(c2csc3ccc(C)cc3c2=O)CC1,-12%,15%,24%,0%
